Assay outcomes (PubChem BioAssay)
Dicer inh – blocks human Dicer maturation of pre-miR-21 | cat-ELCCA pre-miR-21 Dicer processing, chemiluminescence; hits give high values | z-score at 25 µM | hit rate 6% among 47,000 | AID 1347074; in the data active means z-score above about 3, passing the limit was not always enough;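 further: higher signal means more uncleaved substrate so more Dicer inhibition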
Hits are given with their value; i = inactive. Only a selection was taken, and hits are over-represented in it overall.

SMILES	Dicer inh
CCOC(=O)C1=C(CC)NC2=C(C(=O)CCC2)C1c1ccc(OC)c(Br)c1 (stereo not drawn)	i
COc1ccc(C(CC(=O)c2ccco2)SCc2ccco2)cc1OC (stereo not drawn)	i
Cc1ccc(/C=C/c2noc(-c3ccccc3O)n2)o1	i
Cc1cccnc1Nc1nc(-c2ccccn2)cs1	i
COc1ccc(O)c(C(=O)C2c3ccccc3C(=O)N2c2ccc(C)cc2)c1 (stereo not drawn)	7.95
FC(F)(F)c1cccc(CSc2ncc(C(F)(F)F)cc2C(F)(F)F)c1	3
C/C(=N\Nc1c(Cl)cc(Cl)cc1Cl)c1c(O)cc(C)oc1=O	i
Cc1ccc(C=C2C(=O)OC(C)(C)OC2=O)o1	i
Cn1c2ccccc2n2nc(CCC(=O)O)c(=O)nc12	i
COc1ccc(-c2nnc(SCc3cccc(Cl)c3)o2)c(OC)c1	i
O=C1C=C(NC2Cc3ccccc3C2)CC(c2ccccc2)C1 (stereo not drawn)	i
CCOC(=O)C(Nc1ccccc1)C(=O)OCC	i
O=C(Nc1ccc2c(c1)CS(=O)(=O)C2)c1cccs1	i
CCOC(=O)c1sc(NC(=O)C2CCCC2)c(C(=O)OCC)c1C	i
CCCCc1ccc(N=CNO)c(C)c1	4
Cn1c(=O)c2c(ncn2CC(=O)Nc2nncs2)n(C)c1=O	i
C=CCN1C(=O)C2(/C(=C(/O)c3ccc(Cl)cc3)C(=O)C(=O)N2CC2CCCO2)c2ccccc21 (stereo not drawn)	i
CC(C)S(=O)(=O)c1csc(NC(=O)Nc2c(Cl)cc(Cl)cc2Cl)c1Cl	i
O=C(Nc1nc2c(-c3ccccc3)c(C(F)(F)F)sc2s1)c1ccc(Cl)cc1	i
O=C1CSC2=NC3=C(CCc4ccccc43)C(c3ccccc3Cl)N12 (stereo not drawn)	i
C=C(C)CC1N(c2ccccc2C)C(=O)C2C(C(=O)O)C3C=CC21O3 (stereo not drawn)	i
CCOC(=O)c1cccc(C(=O)O)n1	i
Nc1ccc2nc(SCc3ccc(Cl)cc3)sc2c1	3.91
CCCCOC(C)n1cc(Cl)c(=O)[nH]c1=O (stereo not drawn)	i
COCCCNC(=S)N/N=C/c1cccc(OC)c1O	4.2
SMILES	Dicer inh
COc1ccc(C2CC(=O)C3=C(C2)NC(C)=C(C(=O)OC2CCCC2)C3c2cccc(O)c2)cc1 (stereo not drawn)	i
COc1ccc(C2C(C#N)=C(N)Oc3n[nH]c(C)c32)cc1OCc1ccc(Cl)cc1 (stereo not drawn)	i
COc1ccc(C2=NCCc3sccc32)cc1	i
CCn1c(SCC(=O)c2ccccc2)nnc1-c1oc2nc(-c3ccccc3)cc(-c3ccco3)c2c1N	i
COc1oc(-c2ccc(C)cc2)nc1C(F)(F)F	4.3
CCOC(=O)c1c(C)[nH]c(C(=O)CN2CCCCC2)c1C	i
CCOC(=O)C(O)(NC(=O)c1ccccc1)C(F)(F)F (stereo not drawn)	i
Cc1ccc(C)c(NS(=O)(=O)c2cccc3cccnc23)c1	i
O=C(CSc1nnc2c(n1)[nH]c1ccccc12)N1CCCc2ccccc21	i
Oc1c(C(Nc2ccccc2Cl)c2ccccn2)ccc2cccnc12 (stereo not drawn)	i
CC1CCN(c2nc3ccccc3nc2SCC(=O)NCC2CCCO2)CC1 (stereo not drawn)	i
C#CCSc1ccccc1C1=NCCCN1	i
CCOC(=O)C(C)Oc1ccc2c(=O)c(Oc3cccc(C)c3)coc2c1 (stereo not drawn)	i
N[C@@H](Cc1ccc([N+](=O)[O-])cc1)C(=O)O	i
O=C1NC(c2ccc([N+](=O)[O-])s2)Nc2ccccc21 (stereo not drawn)	i
O=C1/C(=C/c2ccco2)CC/C1=C\c1ccco1	31
O=C(NCc1ccccn1)c1cc2n(n1)C(C(F)(F)F)CC(c1ccco1)N2 (stereo not drawn)	i
O=C(NCc1csc(-c2cccs2)n1)Nc1cc(F)cc2c1OCOC2	i
COC(=O)CN(C#N)c1nc(C)cc(C)n1	6.69
O=C(CC(=O)c1ccccc1O)c1ccc(Cl)cc1	i
c1csc(-c2noc(CSc3nc4ccccc4[nH]3)n2)c1	i
CCN(CC)c1ccc(Nc2nc(-c3ccc(O)cc3O)cs2)cc1	i
COC(=O)C/C(=N/Nc1c(Cl)cc(C(F)(F)F)cc1Cl)C(=O)OC	i
CC(C)(C)OC(=O)NC(Cc1ccccc1)C(=O)NCc1ccccc1 (stereo not drawn)	4.56
O=C1CC(c2nc3ccccc3n2Cc2ccccc2Cl)CN1c1ccccc1 (stereo not drawn)	4
SMILES	Dicer inh
Fc1ccc(C2=NN(c3ccccc3)C(c3ccc(F)cc3)C2)cc1 (stereo not drawn)	i
CC1(C)CC(=O)C2=C(C1)Nc1ccccc1NC2c1cccc(Br)c1 (stereo not drawn)	3.5
COC(=O)C(O)(NC(=O)c1cccc(C)c1)C(F)(F)F (stereo not drawn)	i
CCOc1ccc(S(=O)(=O)N2CN3CCN(C3)C2)cc1	3.2
CC(C)(C)c1cc2nc(-c3ccccc3)cc(=O)n2[nH]1	i
Cn1c2c(c(=O)n(C)c1=O)C(c1ccsc1)C1=C(N2)c2ccccc2C1=O (stereo not drawn)	7.8
C/C(=N\NC(=S)NC1CC2C=CC1C2)c1ccccc1OCC(=O)O (stereo not drawn)	i
COc1ccc2ccccc2c1C1OC(=O)C2(CCCCC2)C(=O)C1(C)C (stereo not drawn)	i
CCCCC(CC)CNC(=O)C1C2C=CC(O2)C1C(=O)O (stereo not drawn)	i
O=C1Nc2ccccc2/C1=C/c1c(-c2ccc3ccccc3c2)[nH]c2ccccc12	i
Cn1c(-c2ccc(Br)cc2)cnc1NCc1cccc(F)c1	i
NC1=Nc2cccc3cccc(c23)N1	26
O=c1c(-c2ccccc2)c(O)c2cccc3c2n1CC3	i
CCN1CCCn2c1nc1c2c(=O)[nH]c(=O)n1C	i
COc1ccc(C2=NN3C(C2)c2cc(Br)ccc2OC3c2cccnc2)cc1 (stereo not drawn)	4.2
COC(=O)c1scc(S(=O)(=O)Cc2cccs2)c1N/N=C(\C#N)S(=O)(=O)c1ccc(Cl)cc1	5.6
N/C(=N\S(=O)(=O)c1cc(C(F)(F)F)cc(C(F)(F)F)c1)N1CCSCC1	5.54
COC(=O)Nc1c(-c2ccccc2)nc2ccccn12	i
COC(=S)Nc1ccc(N2CC(C)OC(C)C2)cc1 (stereo not drawn)	i
COc1ccc(C2Oc3c(OC)cccc3C3CC(c4ccccc4O)=NN32)cc1OC (stereo not drawn)	i
CCOC(=O)C(NCCc1ccccc1)(NC(C)=O)C(F)(F)F (stereo not drawn)	i
CN(C)c1ccc(/C=N/NS(=O)(=O)c2cc(Cl)c(Cl)cc2Cl)cc1	i
CCOC(=O)/C=C(\C)Nc1ccc(OC)cc1	i
CC1CC(N2CN=C(SCc3ccc([N+](=O)[O-])cc3)NC2)CC(C)(C)C1 (stereo not drawn)	i
CN1CCN(S(=O)(=O)c2cccc3ccccc23)CC1	i
SMILES	Dicer inh
CC1(C)C(=O)OC(c2ccccc2F)C(C)(C)C1=O (stereo not drawn)	i
CCOc1ccc(C2c3c(oc4ccccc4c3=O)C(=O)N2c2nc(C)c(C)s2)cc1OC (stereo not drawn)	i
COc1cc(C2C(C(=O)OC3CCCCC3)=C(C)NC3=C2C(=O)CC(C)(C)C3)ccc1O (stereo not drawn)	i
N#CC(Nc1ccc(Cl)cc1Cl)c1ccccc1 (stereo not drawn)	i
COC(=O)c1scc(S(=O)(=O)C(C)C)c1N/N=C(\C#N)C(=O)c1cccs1	i
CC(C)N(Cc1ccccc1)C(=O)c1ccc(F)cc1F	i
CCOC(=O)c1c(N)sc2c1CCN(C(=O)OCC)C2	i
COc1ccc(C(Nc2ccccn2)c2ccc3ccc(C)nc3c2O)cc1 (stereo not drawn)	i
COCCCNC(=S)N/N=C/c1ccc(Cl)c(Cl)c1	i
O=C(O)Cn1c(=O)oc2ccccc21	i
O=S(=O)(c1ccc(Cl)cc1)n1cnc2ccccc21	i
O=C(CSc1nc2ncccc2[nH]1)Nc1ccc(Cl)cc1	i
